Source: PubChem (several laboratories)
rCAG RNA binder – r(CAG) repeat RNA binding; TO-PRO-1 dye displacement fluorescence; inhibition, % at 3 µM; 370,000 tested, 1.3% active; AID 651821;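 active = inhibition above the plate cutoff, the mean of all test compounds on that plate plus 3 SD, cut at about 35% in these data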;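 also: 0% = DMSO alone and 100% = 100 µM mitoxantrone as full dye displacement; higher means more dye released from RNA so lower well fluorescence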
PHOSPHO1 inh – PHOSPHO1 (human) inhibition; Q8TCT1; recombinant PHOSPHO1, absorbance phosphatase assay; inhibition, % at 13.3 µM; 290,000 tested, 1.1% active; in the data active = inhibition above about 60%
A3G deaminase – blocks human APOBEC3G single-stranded DNA deamination; 330,000 tested, 0.28% active; inhibition, % at 20 µM; recombinant A3G, ssDNA deamination FAM/TAMRA fluorescence;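 active = inhibition of at least 40% at 20 µM, with no more than 30% in the related APOBEC3A deaminase screen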;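 also: plate controls were DMSO wells with A3G for no effect and wells lacking A3G enzyme for full effect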
aDG glyco act – alpha-DG glycosylation activation; Pro5-aDG cells, alpha-DG glycosylation AlphaScreen (IIH6); 0% Pro5, 100% B10-LARGE cell signal; activation, % at 10 µM; 360,000 tested, 0.22% active; AID 624168;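 active = activation of at least 8% versus controls, or a plate z-score of at least 8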;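 also: Pro5 are CHO cells carrying HIG-tagged alpha-DG that lacks glycosylation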
A3A deaminase – human APOBEC3A DNA deaminase inhibition | inhibition, % at 20 µM | recombinant A3A, FAM/TAMRA ssDNA deamination fluorescence | P31941 | 330,000 tested, 0.41% active;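 active = at least 40% inhibition at 20 µM here, with at most 30% in a related deaminase screen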;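 also: plate controls were A3A with DMSO for no effect and wells lacking A3A enzyme for full effect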
Target sequence (P31941 whole entry, looked up): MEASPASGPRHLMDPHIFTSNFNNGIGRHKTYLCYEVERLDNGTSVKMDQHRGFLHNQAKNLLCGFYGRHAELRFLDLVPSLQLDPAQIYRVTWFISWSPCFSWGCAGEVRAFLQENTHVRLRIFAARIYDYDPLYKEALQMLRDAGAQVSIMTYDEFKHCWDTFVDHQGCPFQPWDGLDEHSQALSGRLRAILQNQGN
ALR H2O2 inh – blocks human ALR sulfhydryl oxidase activity. inhibition, % (concentration not given with the values). 290,000 tested, 3.8% active. purified ALR, DTT oxidation, H2O2 HRP-luminol luminescence;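 active = mean replicate inhibition above about 79%, with every replicate also reaching it, limit read from the data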
Target sequence (P55789 whole entry, looked up): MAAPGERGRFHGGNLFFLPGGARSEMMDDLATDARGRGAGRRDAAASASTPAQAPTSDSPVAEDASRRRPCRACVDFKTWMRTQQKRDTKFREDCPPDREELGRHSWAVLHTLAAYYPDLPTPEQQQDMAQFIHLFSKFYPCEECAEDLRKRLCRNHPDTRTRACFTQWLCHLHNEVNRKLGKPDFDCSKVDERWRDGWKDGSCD
rCAG bind conf – r(CAG) RNA repeat binding, confirmation. inhibition, % at 3 µM. 4,300 tested, 70% active. shares compounds with rCAG RNA binder. TO-PRO-1 dye displacement fluorescence;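 active = inhibition above a per-plate cutoff, the mean inhibition of sample wells plus 3 SD, cut at about 35% in these data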;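 also: loss of TO-PRO-1 fluorescence as compound displaces dye from 1x1 AA loop RNA; 0% = DMSO only wells and 100% = 100 µM mitoxantrone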
DNA CAG counter – counter-screen for rCAG RNA binders: DNA CAG dye complex inhibitors. shares compounds with rCAG RNA binder. d(CAG) DNA oligo TO-PRO-1 dye displacement, fluorescence. inhibition, % at 3 µM. 4,300 tested, 94% active;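 active = inhibition above its plate's cutoff, the mean test-well inhibition plus 3 SD, cut at about 4.8% in these data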;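 also: 0% = DNA dye mix with DMSO and 100% = 100 µM mitoxantrone; hits displace the dye from DNA and so lower well fluorescence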
Numbers without * were called inactive. Hits are enriched below; roughly 5.4% of the tested compounds scored in any of these assays.

O=C(C(=O)N1CCN(C(=O)Cc2ccccc2)CC1)c1cccc(C(F)(F)F)c1 was read as rCAG RNA binder -0.1.
For COc1ccc(-c2nc(-c3ccccc3)c(-c3cc([N+](=O)[O-])ccc3C)[nH]2)cc1O the results were rCAG RNA binder 16.9, PHOSPHO1 inh 37.9, A3G deaminase -0.1, aDG glyco act 1.9, A3A deaminase 8.6 and ALR H2O2 inh 61.7.
`CC1(C(=O)NS(=O)(=O)c2cccc(OC(F)F)c2)CCN1C(=O)CC(c1ccccc1)c1ccccc1` (configuration not stated) gave rCAG RNA binder 51.7*, aDG glyco act -0.3, rCAG bind conf 45.8* and DNA CAG counter 13.8*.
For O=C(Nc1cc(S(=O)(=O)N2CCOCC2)ccc1O)c1ccc(S(=O)(=O)N2CCCCC2)cc1 the results were rCAG RNA binder 40.0*, A3G deaminase -4.7, aDG glyco act -0.1, A3A deaminase -0.2, ALR H2O2 inh 0.8, rCAG bind conf 37.0* and DNA CAG counter 10.3*.
Screening COc1cc(/C=C2/SC(=S)N(CC3CCCO3)C2=O)ccc1O (configuration not stated) returned rCAG RNA binder 29.8, PHOSPHO1 inh 3.0, A3G deaminase -1.9, aDG glyco act 0.4 and A3A deaminase 0.1.
`O=C1N=c2ccccc2=C1c1sc(Nc2ccc(O)cc2)nc1O` gave rCAG RNA binder 40.8*, PHOSPHO1 inh -20.5, aDG glyco act -0.1, rCAG bind conf 25.9 and DNA CAG counter 17.8*.
Screening Cc1c(COC(=O)NC(C)C)c(COC(=O)NC(C)C)c2n1CS(=O)(=O)C2 returned rCAG RNA binder 2.0.
For COC(=O)[C@]12C[C@H](CC(=O)N3CCN(C(=O)C4CC4)CC3)C(=O)N(Cc3cccc4ccccc34)C1=C[C@H](C1CCCC1)O[C@@H]2C the results were rCAG RNA binder 9.4.
For Cc1nc2c3ccccc3nc(NNC(=O)CCC(=O)NC(C)C)n2n1 the results were rCAG RNA binder 0.4, PHOSPHO1 inh 1.7, A3G deaminase -7.6, aDG glyco act -0.2, A3A deaminase -2.0 and ALR H2O2 inh 15.7.
`CCOc1ccc(NC(=S)NNC(=S)Nc2cccc(C(F)(F)F)c2)cc1` gave rCAG RNA binder 38.4*, PHOSPHO1 inh 7.7, A3G deaminase -5.3, aDG glyco act -0.1, A3A deaminase -4.7, ALR H2O2 inh -8.3, rCAG bind conf 54.7* and DNA CAG counter 21.6*.
For CC(CCN1CCC(C(O)(c2ccccc2)c2ccccc2)CC1)Oc1ccc(OC(F)(F)F)cc1 (configuration not stated) the results were rCAG RNA binder 0.0.
CCOc1cccc(/C=N/NC(=S)Nc2ccccc2[N+](=O)[O-])c1O was read as rCAG RNA binder 35.1*, PHOSPHO1 inh -34.5, A3G deaminase -0.6, aDG glyco act 0.1, A3A deaminase -0.5, ALR H2O2 inh 36.1, rCAG bind conf 35.3* and DNA CAG counter 14.8*.
`O=C(Nc1ccc(Cl)cc1)c1ccc2c(c1)S(=O)(=O)c1ccccc1C2=O` gave rCAG RNA binder 3.0, A3G deaminase -6.8, aDG glyco act -0.2 and A3A deaminase 0.2.
`Cc1cc(N/N=C/c2ccc(O)c(C)c2O)nc(-c2ccccc2O)n1` gave rCAG RNA binder 62.1*, PHOSPHO1 inh -23.5, aDG glyco act -0.9, ALR H2O2 inh 3.5, rCAG bind conf 53.4* and DNA CAG counter 24.1*.
For COc1cc2c(cc1NC(=O)CSc1nnc(-c3cccc(Cl)c3)n1Cc1ccco1)oc1ccccc12 the results were rCAG RNA binder 10.5.
For COc1ccc(-c2csc(/C(C#N)=C(\O)CSc3nccn3C)n2)cc1OC the results were rCAG RNA binder 38.3*, PHOSPHO1 inh 36.4, A3G deaminase -3.9, aDG glyco act 0.4, A3A deaminase -17.0, ALR H2O2 inh 86.3*, rCAG bind conf 59.0* and DNA CAG counter 22.2*.
`O=C1/C(=C/c2cccs2)SC(=S)N1NS(=O)(=O)c1ccccc1` gave rCAG RNA binder 53.5*, PHOSPHO1 inh 1.5, A3G deaminase -5.9, aDG glyco act 0.0, A3A deaminase -0.7, rCAG bind conf 29.9 and DNA CAG counter 6.8*.
